RecA intein inh: blocks M. tuberculosis RecA intein splicing. P9WHJ3. cell-free RecA intein splicing, fluorescence. inhibition, % (concentration not given with the values). 290,000 compounds, 0.75% hits. AID 2221; in the data active = inhibition above about 30%;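 also: 0% = vehicle wells and 100% = reference inhibitor control wells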
Target sequence (P9WHJ3 whole entry, looked up): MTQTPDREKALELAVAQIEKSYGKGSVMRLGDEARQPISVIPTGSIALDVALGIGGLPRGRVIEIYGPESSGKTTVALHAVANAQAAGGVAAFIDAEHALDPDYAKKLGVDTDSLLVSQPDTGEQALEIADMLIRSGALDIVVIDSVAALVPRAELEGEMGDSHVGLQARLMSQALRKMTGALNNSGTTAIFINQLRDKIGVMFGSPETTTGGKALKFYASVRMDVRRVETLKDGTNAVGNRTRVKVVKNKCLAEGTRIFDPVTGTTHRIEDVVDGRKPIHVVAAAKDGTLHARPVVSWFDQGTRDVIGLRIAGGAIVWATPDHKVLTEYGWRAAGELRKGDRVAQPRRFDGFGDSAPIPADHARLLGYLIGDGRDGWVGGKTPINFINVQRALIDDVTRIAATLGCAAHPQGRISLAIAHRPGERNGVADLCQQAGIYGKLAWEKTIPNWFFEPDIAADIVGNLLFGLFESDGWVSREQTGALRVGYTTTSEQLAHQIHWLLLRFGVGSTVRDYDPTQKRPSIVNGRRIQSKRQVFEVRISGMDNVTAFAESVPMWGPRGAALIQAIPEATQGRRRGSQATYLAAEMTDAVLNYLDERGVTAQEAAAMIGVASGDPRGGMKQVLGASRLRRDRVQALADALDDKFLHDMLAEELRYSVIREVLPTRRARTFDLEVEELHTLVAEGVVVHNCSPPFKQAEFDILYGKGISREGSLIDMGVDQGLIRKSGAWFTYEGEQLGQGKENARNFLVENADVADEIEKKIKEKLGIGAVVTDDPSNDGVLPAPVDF
Mtb FBA inh: inhibits M. tuberculosis FBA enzyme; inhibition, % at 1 µM; AID 588726; P9WQA3; purified M. tuberculosis FBA, fluorescence read-out; 360,000 compounds, 2.3% hits;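 also: 0% = vehicle and 100% = reference inhibitor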
BJeLR lethal: BJeLR cell viability loss. 300,000 compounds, 0.17% hits. AID 1554. BJeLR (HRASV12) viability, CellTiter-Glo ATP luminescence, 48 h. inhibition, % (test concentration not listed); in the data active = inhibition above about 50%
GDH-TPI counter-1: counter-screen for M. tuberculosis FBA inhibitors: GDH-TPI coupled enzymes; inhibition, % at 4.8 µM; GDH-TPI coupled enzyme counterscreen, NADH absorbance; 360,000 compounds, 1.2% hits; in the data active = inhibition above about 30%;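 also: 0% = DMSO wells and 100% = wells lacking the enzyme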
PrPC TRFRET: cell surface PrPC inhibition, primary TR-FRET screen. TR-FRET read-out. 370,000 compounds, 0.43% hits. AID 720596. inhibition, % at 13.8 µM; in the data active = inhibition above about 24%; also: 0% = median of the test wells and 100% = reference compound wells
Mtb FBA inh conf: Mtb FBA inhibition, confirmed. shares compounds with Mtb FBA inh. 5,600 compounds, 78% hits. purified M. tuberculosis FBA, fluorescence read-out. inhibition, % at 1 µM;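 also: 0% = vehicle wells and 100% = reference inhibitor wells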
GDH-TPI counter-2: GDH-TPI inhibition counter-screen for FBA inhibitors; GDH-TPI coupled enzyme counterscreen, fluorescence; 5,600 compounds, 81% hits; inhibition, % at 1 µM; shares compounds with Mtb FBA inh; in the data active = inhibition above about 10%
GDH-TPI DR: inhibits GDH-TPI coupling enzymes in dose response; shares compounds with Mtb FBA inh; GDH-TPI coupled enzyme assay, fluorescence, artifact counterscreen; IC50, µM; 170 compounds, 79% hits; AID 652145; call rule not given here
An asterisk follows results filed as active; / = no result given; + = active, no number. A selection: hits, their analogues and other compounds. The true share with any hit is near 4.2%. Rule as the data show it, unless noted: active = inhibition above about 27%; inactive = the rest.

SMILES	RecA intein inh	Mtb FBA inh	BJeLR lethal	GDH-TPI counter-1	PrPC TRFRET	Mtb FBA inh conf	GDH-TPI counter-2	others
CCN(CC)CCCNc1cc2n(c(=O)n1)CCc1cc(OC)c(OC)cc1-2	-2	41*	9	17	4	-5	-6
COc1ccc2nc3ccccc3[n+]([O-])c2c1	/	4	/	15	-31	/	/
COc1cccc(-c2c(NC(=O)c3ccco3)oc3ccccc3c2=O)c1	-3	0	3	24	-3	/	/
CCn1c(C(C)NC(=O)c2ccc(Cl)cc2)n[nH]c1=S (stereo not given)	2	40*	7	-3	-3	107*	86*
CC(=O)Nc1ccc2nc(-c3ccccn3)[nH]c2c1	-5	18	8	29	-4	/	/
c1coc(C2Nc3ccccc3C3OCCC23)c1 (stereo not given)	1	9	-1	-14	1	/	/
COC(=O)C1CN(Cc2cn(Cc3ccc(OC)cc3)nn2)CCS(=O)(=O)N1Cc1ccc(Cl)cc1 (stereo not given)	/	/	/	/	-1	/	/
Cc1cccc(NC(=O)CN2C(=O)N/C(=C\c3ccc(-c4cccc(C(=O)O)c4)o3)C2=O)c1	-37	34*	-6	18	-4	189*	143*
COc1ccc(/C=C\c2cc(OC)c(OC)cc2CC[N+](C)(C)C)cc1OC	0	34*	5	21	-3	0	-3
Cc1ccc(C2CC(c3ccccc3)=NN2c2ccccc2)o1 (stereo not given)	1	43*	7	6	-4	15	8	GDH-TPI DR=1.3*
CC(C)c1cc(=O)n2c(nc3ccccc32)[nH]1	-9	45*	8	3	3	119*	108*
Cc1c(C)c2ccc(OCC(=O)Nc3ccccn3)c(C)c2oc1=O	0	8	29	1	-3	/	/
O=C(c1cccs1)N1CC[C@H]2[C@H](CCCN2Cc2cc(F)cc(F)c2)C1	/	/	/	/	-9	/	/
CCOc1ccc(-n2c(SCC(=O)Nc3ccc(S(=O)(=O)Nc4cc(C)nc(C)n4)cc3)nnc2-c2ccc(C)cc2)cc1	/	/	/	/	3	/	/
COCCCNC(=O)C1CCN(S(=O)(=O)c2ccc3[nH]c(=O)oc3c2)CC1	/	/	/	/	5	/	/
C=CCNc1sc(C(=O)c2ccc(C)cc2)c(N)c1C#N	-1	3	7	14	-5	/	/
CC1CCCN(C(=O)c2cc(-c3cccs3)nc3ccccc23)C1 (stereo not given)	/	83*	/	26	0	1	-1
CN1C(=O)c2cc(NC(=O)c3ccc(F)cc3)ccc2OC[C@H]2O[C@H](CC(=O)NC3CCC3)CC[C@H]21	/	/	/	/	-4	/	/
Clc1ccccc1-c1nnc(-c2ccc3c(c2)OCO3)o1	12	33*	10	1	2	93*	63*
COc1ccc(-c2nc(C(=O)NCC3CCCO3)cc3c2[nH]c2ccccc23)cc1 (stereo not given)	3	30*	-8	9	15	+	+
CC(C)CCNC(=O)[C@H]1COC(O)([C@H](Cc2ccccc2)NC(=O)[C@@H](NC(=O)OCc2ccccc2)C(C)C)CN1C (stereo not given in full)	/	/	/	/	-3	/	/
O=C(CSc1nncc2ccccc12)Nc1ccccc1	0	-1	-2	0	10	/	/
CCCCn1nc2cc(C(=O)NCC34CC5CC(CC(C5)C3)C4)ccc2c1OCC	-1	21	10	10	0	/	/
CCCCc1nc(N2CCOCC2)c(C#N)c2c1COC(C)(C)C2	7	35*	-2	6	4	-3	-6
Cc1ccc(CN2CCSc3ccc(C(=O)NCc4ccco4)cc32)cc1	/	54*	-8	4	12	5	-1
SMILES	RecA intein inh	Mtb FBA inh	BJeLR lethal	GDH-TPI counter-1	PrPC TRFRET	Mtb FBA inh conf	GDH-TPI counter-2	others
O=C(O)COc1c(-c2ccco2)oc2ccccc2c1=O	-1	46*	-1	25	2	+	+
CN1CCCN(C(=O)c2ccc(Br)s2)CC1	-4	-2	13	2	-7	/	/
CN(Cc1cccc(F)c1)C(=O)C1CC(=O)N(c2ccc3c(c2)OCCO3)C1 (stereo not given)	/	35*	/	1	0	+	+
N=c1c(C(=O)NC2CCCCC2)cc2c(=O)n3ccccc3nc2n1Cc1ccco1	-47	36*	2	5	-23	12	-1	GDH-TPI DR=>10
CC(=O)Nc1cc(-c2ccccc2Cl)cn2c(-c3ccc(S(C)(=O)=O)cc3)cnc12	/	42*	/	12	-4	+	183*
CCOc1ccc(-n2c(COc3ccccc3)nnc2SCC(=O)Nc2ccc(OCc3ccccc3)cc2)cc1	/	/	/	/	7	/	/
C[C@H]1C2CC(OC(=O)NCCCc3ccccc3)C(C2)[C@H]2CCCCN21 (stereo not given in full)	/	/	/	/	-5	/	/
COc1ccc(C=Nn2c(-c3n[nH]c4c3CCC4)n[nH]c2=S)cc1OCc1ccccc1	/	/	/	/	-6	/	/
COc1ccc(CNC(=O)CCc2cc(OC)c(OC)c(OC)c2)cc1	2	-1	-4	2	-2	/	/
C=CCNC(=O)/C(=C\c1ccco1)NC(=O)c1ccco1	-5	59*	-1	14	-6	81*	72*
COc1ccc(NC(=O)NCCc2cccc(Cl)c2)cc1OC	1	-1	-9	-1	7	/	/
Cc1cccc(S(=O)(=O)c2c(N)n(/N=C/c3cccnc3)c3nc4ccccc4nc23)c1	-3	-2	1	3	13	/	/
Cc1cccc2cc(C#N)c(NCCNS(=O)(=O)c3ccc4c(c3)OCCO4)nc12	-3	47*	9	16	3	125*	93*
COc1ccc(-c2coc3cc(O)ccc3c2=O)cc1	-2	35*	8	22	10	121*	94*
COc1ccc(C(C#N)=Cc2ccccc2OC)cc1	/	0	/	11	0	/	/
CCCOc1ccc(-c2nnc(-c3ccco3)o2)cc1	2	60*	-1	11	6	50*	36*
Cc1ccc2oc(-c3ccc(NC(=O)CC(C)C)cc3)nc2c1	-2	30*	8	16	11	39*	36*

High-throughput results from PubChem BioAssay.
